Test results reported in the supplement of paper PMC12350171.
Structures can show the parent of a compound that is named as a salt.

Tested on: Haemophilus parainfluenzae
Assay: growth AUC normalised to DMSO control (fraction of control); higher = less growth inhibition, active = hit call of the paper
Details: 20 µM;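 active = AUC significantly below DMSO controls by Student t-fit with adjusted P under 0.01; inactive = not significantly reduced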
How it was run: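 Pathogens passaged twice anaerobically were inoculated at a starting OD578 of 0.01 into pre-reduced mGAM plates with drug at 20 μM and 1% DMSO, sealed with breathable membranes. Haemophilus parainfluenzae medium was supplemented with hemin and NAD. OD578 was read hourly for 24 h, with three biological replicates. Growth-curve AUC was computed by the trapezoidal rule up to the exponential-to-stationary transition and normalised to DMSO controls on the same plate.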

SMILES: Cn1nnc2c(C(N)=O)ncn2c1=O [Temozolomide]
- growth AUC normalised to DMSO control: 0.975 (inactive)

SMILES: CC(=O)N[C@@H](CC(=O)O)C(=O)N[C@@H](CCC(=O)O)C(=O)O [Spaglumic acid]
- growth AUC normalised to DMSO control: 1.04 (inactive)

SMILES: COC1=CC(=O)C[C@@H](C)[C@]12Oc1c(Cl)c(OC)cc(OC)c1C2=O [Griseofulvin]
- growth AUC normalised to DMSO control: 1.02 (inactive)

SMILES: CCC1(c2ccccc2)C(=O)NCNC1=O [Primidone]
- growth AUC normalised to DMSO control: 0.953 (inactive)

SMILES: Cc1cc2c(s1)Nc1ccccc1N=C2N1CCN(C)CC1 [Olanzapine]
- growth AUC normalised to DMSO control: 1.02 (inactive)

SMILES: CCCN(CCC)S(=O)(=O)c1ccc(C(=O)O)cc1 [Probenecid]
- growth AUC normalised to DMSO control: 1.02 (inactive)

SMILES: CC(CN(C)C)CN1c2ccccc2CCc2ccccc21 (configuration not stated) [Trimipramine maleate salt]
- growth AUC normalised to DMSO control: 1.07 (inactive)

SMILES: NC[C@@H]1O[C@@H](O[C@H]2[C@H](O)[C@@H](O[C@H]3O[C@H](CO)[C@@H](O)[C@H](N)[C@H]3O)[C@H](N)C[C@@H]2N)[C@@H](O)[C@H](O)[C@H]1O [Kanamycin A sulfate]
- growth AUC normalised to DMSO control: 0.976 (inactive)

SMILES: O=C1NCCN1c1ncc([N+](=O)[O-])s1 [Niridazole]
- growth AUC normalised to DMSO control: 0.392 (active)

SMILES: O=C1NCCN1CCN1CCC(c2cn(-c3ccc(F)cc3)c3ccc(Cl)cc23)CC1 [Sertindole]
- growth AUC normalised to DMSO control: 1 (inactive)

SMILES: C#CCN(C)Cc1ccccc1 [Pargyline hydrochloride]
- growth AUC normalised to DMSO control: 0.979 (inactive)

SMILES: CC(N/C(=N\C#N)Nc1ccncc1)C(C)(C)C (configuration not stated) [Pinacidil monohydrate]
- growth AUC normalised to DMSO control: 1 (inactive)

SMILES: CCCCC1C(=O)N(c2ccccc2)N(c2ccccc2)C1=O [Phenylbutazone]
- growth AUC normalised to DMSO control: 1.02 (inactive)

SMILES: CNCCCC12CCC(c3ccccc31)c1ccccc12 [Maprotiline hydrochloride]
- growth AUC normalised to DMSO control: 0.979 (inactive)

SMILES: CN(C/C=C/c1ccccc1)Cc1cccc2ccccc12 [Naftifine hydrochloride]
- growth AUC normalised to DMSO control: 0.977 (inactive)

SMILES: CC(C)NCC(O)c1ccc(O)c(O)c1 (single isomer, unassigned; (-)) [(-) Isoproterenol hydrochloride]
- growth AUC normalised to DMSO control: 1.03 (inactive)

SMILES: COc1c(N2CCNC(C)C2)c(F)cc2c(=O)c(C(=O)O)cn(C3CC3)c12 (configuration not stated) [Gatifloxacin]
- growth AUC normalised to DMSO control: 0.0535 (active)

SMILES: C[C@]12CCC(=O)C=C1CC[C@@H]1[C@@H]2[C@@H](O)C[C@@]2(C)[C@H]1CC[C@]2(O)C(=O)CO [Hydrocortisone]
- growth AUC normalised to DMSO control: 0.936 (inactive)

SMILES: CCc1cc(Cl)c(OC)c(C(=O)NC[C@@H]2CCCN2CC)c1O [(S,-) Eticlopride hydrochloride]
- growth AUC normalised to DMSO control: 0.958 (inactive)

SMILES: CC(C)(O/N=C(\C(=O)N[C@@H]1C(=O)N2C(C(=O)[O-])=C(C[n+]3ccccc3)CS[C@H]12)c1csc(N)n1)C(=O)O [Ceftazidime pentahydrate]
- growth AUC normalised to DMSO control: 0.079 (active)

SMILES: O=c1n(CCCN2CCN(c3cccc(Cl)c3)CC2)nc2ccccn12 [Trazodone hydrochloride]
- growth AUC normalised to DMSO control: 0.98 (inactive)

SMILES: O=C1O[C@H]([C@@H](O)CO)C(O)=C1O [Ascorbic acid]
- growth AUC normalised to DMSO control: 1.06 (inactive)

SMILES: Nc1nc2c(ncn2COCCO)c(=O)[nH]1 [Acyclovir]
- growth AUC normalised to DMSO control: 1.01 (inactive)

SMILES: CN(c1nccc(=O)[nH]1)C1CCN(c2nc3ccccc3n2Cc2ccc(F)cc2)CC1 [Mizolastine]
- growth AUC normalised to DMSO control: 1.11 (inactive)

SMILES: CC(C(O)c1ccc(O)cc1)N1CCC(Cc2ccccc2)CC1 (configuration not stated) [Ifenprodil tartrate]
- growth AUC normalised to DMSO control: 1.01 (inactive)

SMILES: NS(=O)(=O)c1cc(Cl)c(Cl)c(S(N)(=O)=O)c1 [Dichlorphenamide]
- growth AUC normalised to DMSO control: 1.03 (inactive)

SMILES: CNC(=O)c1c(I)c(C(=O)NCC(=O)Nc2c(I)c(C(=O)O)c(I)c(C(=O)NCCO)c2I)c(I)c(N(C)C(C)=O)c1I [Ioxaglic acid]
- growth AUC normalised to DMSO control: 0.921 (inactive)

SMILES: COc1cc(NS(=O)(=O)c2ccc(N)cc2)nc(OC)n1 [Sulfadimethoxine]
- growth AUC normalised to DMSO control: 0.98 (inactive)

SMILES: CC(C)COCC(CN(Cc1ccccc1)c1ccccc1)N1CCCC1 (configuration not stated) [Bepridil hydrochloride]
- growth AUC normalised to DMSO control: 0.771 (inactive)

SMILES: Clc1ccc2nsnc2c1NC1=NCCN1 [Tizanidine hydrochloride]
- growth AUC normalised to DMSO control: 0.965 (inactive)

SMILES: C/C=C(/C(=C/C)c1ccc(O)cc1)c1ccc(O)cc1 [Dienestrol]
- growth AUC normalised to DMSO control: 0.999 (inactive)

SMILES: Cc1nnc(SCC2=C(C(=O)O)N3C(=O)[C@@H](NC(=O)Cn4cnnn4)[C@H]3SC2)s1 [Cefazolin sodium salt]
- growth AUC normalised to DMSO control: 0.0609 (active)
